Laboratory results: PubChem BioAssay
Records with an inconclusive call do not appear. Active and inactive are the calls of the source.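 Rule for the calls, unless noted: active = percent response above a set limit, the screen-wide mean plus 3 SD (cut at about 130% in these data); inactive = the rest.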

Assays:
[1] = yeast TOR pathway RPL19A-GFP modulators, primary screen, cell-based, S. cerevisiae, multiplex flow cytometry (AID 1862; in the data active = percent of DMSO control GFP below about 86%;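 note: lower values mimic rapamycin by blocking the RPL19A rise seen in DMSO cells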); conditions: S. cerevisiae RPL19A-GFP strain, flow cytometry fluorescence, 3 h; at 10 µM; stronger effect = lower value
[2] = modulators of MEP2-GFP levels in yeast, primary screen, S. cerevisiae, multiplex flow cytometry (AID 1867;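 active = GFP response, as percent of the DMSO control, above the screen-wide mean plus 3 SD, about 139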;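 note: median GFP channel fluorescence of barcode-gated MEP2-GFP cells measured by flow cytometry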); conditions: S. cerevisiae MEP2-GFP strain, 3 h, at 10 µM, stronger effect = higher value, 100% means same as DMSO wells
[3] = modulators of CIT2-GFP expression in yeast, primary screen, S. cerevisiae, GFP fusion, multiplex flow cytometry (AID 1870); conditions: 3 h, at 10 µM, stronger effect = higher value;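 note: barcoded CIT2-GFP strain pooled with four other GFP strains with rapamycin as positive control; median GFP fluorescence per well over plate mean of DMSO wells so 100% = DMSO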
[4] = modulators of LAP4-GFP expression in yeast, primary screen, S. cerevisiae, multiplex flow cytometry (AID 1873;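 active = GFP signal, as percent of the solvent control, above the screen mean plus 3 SD, about 149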); conditions: 3 h, at 10 µM, stronger effect = higher value
[5] = modulators of AGP1-GFP expression in yeast TOR pathway, primary screen, cell-based, multiplex flow cytometry, S. cerevisiae (AID 1887;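 active = GFP signal above the screen-wide mean plus 3 SD, that is over about 124.5% of the solvent control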;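 note: AGP1-GFP fusion strain of S. cerevisiae within a five-strain barcoded multiplex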); conditions: 3 h, at 10 µM, stronger effect = higher value
[6] = inhibitors of CD8+ T cell-vesicle binding, pilot screen, LFA-1/ICAM-1 modulator project, MLPCN validation set, flow cytometry (AID 2523;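 active = response below a set limit, under 55% cells CD8-positive and vesicle-bound, and CD8 cells' 90th-percentile brightness under 279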;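 for vesicle binding response: mean PE anti-B7-1 fluorescence of CD8+ cells relative to row control; 100% = QL9-loaded vesicles with DMSO vehicle in the same plate row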); conditions: 2C mouse CD8+ T cells, at 7 µM, stronger effect = lower value; double positive events: measured here: CD8+/vesicle+ event percentage
[7] = molecular target: Integrin beta-1 (Homo sapiens) + Integrin alpha-4 (Homo sapiens) (UniProt P13612+P05556); assay: inhibition of HUTS-21 binding to VLA-4, pilot screen, VLA-4 allosteric modulator project, U937 cells, HUTS-21 mAb, flow cytometry, validation set (AID 2674;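 active = inhibition above 50%, about 3 SD of the validation set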;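 note: antibody binding induced by the VLA-4 ligand LDV present at three times its Kd; 0% = LDV ligand with antibody and no compound and 100% = antibody without LDV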); conditions: HUTS-21 LIBS mAb binding, at 6.7 µM, stronger effect = higher value, binding induced by LDV ligand
Chain of Integrin beta-1 (Homo sapiens) + Integrin alpha-4 (Homo sapiens) (P05556 whole entry, looked up): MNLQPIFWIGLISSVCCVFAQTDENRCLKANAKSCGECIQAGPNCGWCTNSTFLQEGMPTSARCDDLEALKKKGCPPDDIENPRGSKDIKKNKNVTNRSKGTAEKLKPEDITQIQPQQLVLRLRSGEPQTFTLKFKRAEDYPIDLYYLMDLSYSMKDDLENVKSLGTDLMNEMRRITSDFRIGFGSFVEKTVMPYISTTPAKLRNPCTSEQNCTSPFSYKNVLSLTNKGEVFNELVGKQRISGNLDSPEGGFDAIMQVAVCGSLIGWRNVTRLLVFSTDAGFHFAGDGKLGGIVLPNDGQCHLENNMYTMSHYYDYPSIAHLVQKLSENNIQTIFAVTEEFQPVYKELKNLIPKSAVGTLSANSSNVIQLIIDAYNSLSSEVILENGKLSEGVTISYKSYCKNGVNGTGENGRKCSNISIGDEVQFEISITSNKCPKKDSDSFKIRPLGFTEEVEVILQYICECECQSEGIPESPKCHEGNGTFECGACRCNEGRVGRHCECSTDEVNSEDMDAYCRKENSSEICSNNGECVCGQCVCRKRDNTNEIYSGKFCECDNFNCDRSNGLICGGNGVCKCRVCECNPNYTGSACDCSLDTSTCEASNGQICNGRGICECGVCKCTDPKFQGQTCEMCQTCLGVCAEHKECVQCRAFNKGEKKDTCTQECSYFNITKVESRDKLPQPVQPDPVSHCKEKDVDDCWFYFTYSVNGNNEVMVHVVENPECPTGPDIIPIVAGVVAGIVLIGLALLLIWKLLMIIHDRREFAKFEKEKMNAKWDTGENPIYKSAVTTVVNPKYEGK
Chain of Integrin beta-1 (Homo sapiens) + Integrin alpha-4 (Homo sapiens) (P13612 whole entry, looked up): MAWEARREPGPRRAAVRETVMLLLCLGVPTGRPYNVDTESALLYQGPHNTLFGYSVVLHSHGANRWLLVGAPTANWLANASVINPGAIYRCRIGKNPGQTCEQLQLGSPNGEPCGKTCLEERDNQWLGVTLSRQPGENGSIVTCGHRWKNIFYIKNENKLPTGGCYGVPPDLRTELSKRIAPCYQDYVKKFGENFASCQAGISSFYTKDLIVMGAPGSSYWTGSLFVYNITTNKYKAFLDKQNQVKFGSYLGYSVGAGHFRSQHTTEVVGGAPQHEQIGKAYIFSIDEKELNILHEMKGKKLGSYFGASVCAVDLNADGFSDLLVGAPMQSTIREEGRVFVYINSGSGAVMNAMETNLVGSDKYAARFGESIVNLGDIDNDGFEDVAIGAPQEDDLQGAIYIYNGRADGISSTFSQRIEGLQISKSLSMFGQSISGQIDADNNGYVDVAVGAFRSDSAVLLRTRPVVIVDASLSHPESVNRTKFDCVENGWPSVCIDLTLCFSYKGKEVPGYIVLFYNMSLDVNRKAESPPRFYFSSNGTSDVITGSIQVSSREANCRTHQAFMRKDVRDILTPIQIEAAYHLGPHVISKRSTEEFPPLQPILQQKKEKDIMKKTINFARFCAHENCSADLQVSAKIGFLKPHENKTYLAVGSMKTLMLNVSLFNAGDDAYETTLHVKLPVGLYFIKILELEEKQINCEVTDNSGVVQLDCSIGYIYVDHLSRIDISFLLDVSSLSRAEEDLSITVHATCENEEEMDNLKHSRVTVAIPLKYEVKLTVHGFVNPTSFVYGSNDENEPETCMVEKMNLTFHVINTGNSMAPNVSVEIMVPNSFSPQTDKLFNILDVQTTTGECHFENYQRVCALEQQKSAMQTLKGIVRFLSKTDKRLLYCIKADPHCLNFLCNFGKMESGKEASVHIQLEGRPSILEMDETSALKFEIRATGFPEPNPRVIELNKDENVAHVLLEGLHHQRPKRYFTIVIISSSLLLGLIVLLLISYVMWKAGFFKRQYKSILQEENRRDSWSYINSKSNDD

[8] = superoxide lowering in aged yeast cells, pilot screen, validation compound set (AID 2706;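 active = superoxide response below 65% of plate, a cut near 3 SD across the whole screen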;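 note: yeast exposed to compound for one week at 30 degrees C before staining; 100% = mean of all compound wells on the same plate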); conditions: S. cerevisiae aging, superoxide DHE fluorescence; at 10 µM, stronger effect = lower value
[9] = molecular target: Beta-adrenergic receptor kinase 1 (Homo sapiens) (UniProt P25098); assay: GRK2 binders displacing RNA aptamer, biochemical, validation, human GRK2, bead flow cytometry (AID 488806;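 active = aptamer binding inhibition above 30%, about 3 SD of noise from non-fluorescent compounds; inactive = inhibition at or below 30%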); conditions: bead-bound GRK2, FAM-aptamer displacement, at 10 µM, stronger effect = higher value
Chain of Beta-adrenergic receptor kinase 1 (Homo sapiens) (P25098 whole entry, looked up): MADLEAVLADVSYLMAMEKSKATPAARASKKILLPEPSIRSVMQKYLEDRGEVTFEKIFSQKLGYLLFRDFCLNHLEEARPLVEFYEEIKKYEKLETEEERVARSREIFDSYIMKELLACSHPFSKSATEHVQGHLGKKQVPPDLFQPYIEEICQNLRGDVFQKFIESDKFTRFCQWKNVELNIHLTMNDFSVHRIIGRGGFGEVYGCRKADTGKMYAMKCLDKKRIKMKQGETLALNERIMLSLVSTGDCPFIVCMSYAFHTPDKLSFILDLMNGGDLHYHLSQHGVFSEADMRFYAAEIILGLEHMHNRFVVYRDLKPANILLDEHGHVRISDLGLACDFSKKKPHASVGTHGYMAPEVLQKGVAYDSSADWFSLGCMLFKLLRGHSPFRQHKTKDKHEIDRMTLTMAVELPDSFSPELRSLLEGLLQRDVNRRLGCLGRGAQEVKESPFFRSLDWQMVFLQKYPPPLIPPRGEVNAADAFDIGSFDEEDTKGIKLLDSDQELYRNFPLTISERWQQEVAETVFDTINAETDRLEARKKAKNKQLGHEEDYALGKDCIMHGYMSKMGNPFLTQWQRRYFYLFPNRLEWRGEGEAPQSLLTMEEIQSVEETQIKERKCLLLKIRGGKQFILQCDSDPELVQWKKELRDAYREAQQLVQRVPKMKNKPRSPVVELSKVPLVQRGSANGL

[10] = molecular target: AP-2 complex subunit beta (Homo sapiens) (UniProt P63010); assay: inhibitors of arrestin peptide binding to AP2, pilot screen, biochemical, validation set, GST-AP2 beads, flow cytometry (AID 504541;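 active = inhibition above 54%, about 3 SD of non-fluorescent compounds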;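 note: AP2 carries R879A mutation and is captured from E. coli lysate; bead-bound FITC arrestin peptide fluorescence measuring arrestin peptide binding to AP2; 0% = DMSO wells and 100% = excess unlabeled arrestin peptide control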); conditions: FITC arrestin peptide, at 10 µM, stronger effect = higher value, AP2 beta2 appendage fragment, R879A mutant
Chain of AP-2 complex subunit beta (Homo sapiens) (P63010 whole entry, looked up, the tested form may be a part, one chain of several): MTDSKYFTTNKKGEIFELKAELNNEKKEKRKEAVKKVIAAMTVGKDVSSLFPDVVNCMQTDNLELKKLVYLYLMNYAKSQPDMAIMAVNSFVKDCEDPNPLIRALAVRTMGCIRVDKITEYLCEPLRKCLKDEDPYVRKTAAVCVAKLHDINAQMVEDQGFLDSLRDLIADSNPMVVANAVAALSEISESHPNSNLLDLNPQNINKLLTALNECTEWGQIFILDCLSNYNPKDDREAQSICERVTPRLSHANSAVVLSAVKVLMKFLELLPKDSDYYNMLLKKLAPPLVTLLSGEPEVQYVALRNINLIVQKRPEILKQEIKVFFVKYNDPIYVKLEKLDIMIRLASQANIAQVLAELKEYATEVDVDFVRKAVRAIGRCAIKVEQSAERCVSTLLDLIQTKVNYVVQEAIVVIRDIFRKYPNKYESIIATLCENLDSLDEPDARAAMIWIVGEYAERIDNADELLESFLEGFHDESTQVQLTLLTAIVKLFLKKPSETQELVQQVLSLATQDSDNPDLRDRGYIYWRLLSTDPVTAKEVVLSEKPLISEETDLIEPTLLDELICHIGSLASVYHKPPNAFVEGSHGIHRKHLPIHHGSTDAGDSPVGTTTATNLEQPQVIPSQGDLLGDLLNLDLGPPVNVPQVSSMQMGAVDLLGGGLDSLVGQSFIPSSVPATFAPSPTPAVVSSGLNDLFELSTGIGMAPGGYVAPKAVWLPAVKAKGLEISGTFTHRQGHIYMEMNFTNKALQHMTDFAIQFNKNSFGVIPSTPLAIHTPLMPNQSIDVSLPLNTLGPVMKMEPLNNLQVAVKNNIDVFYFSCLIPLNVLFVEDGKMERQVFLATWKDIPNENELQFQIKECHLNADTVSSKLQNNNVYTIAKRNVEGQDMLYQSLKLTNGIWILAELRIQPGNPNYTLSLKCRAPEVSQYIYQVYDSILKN

[11] = yeast V-ATPase proton transport modulators, S. cerevisiae, pHLuorin, HTS validation (AID 504600; in the data active = response above about 15%;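 note: plate controls were DMSO for no effect and reference compound for full effect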); conditions: S. cerevisiae pHLuorin cytosolic pH, at 10 µM, stronger effect = higher value
[12] = system: anti-desmoglein-3 scFv antibody binding to human DSG3; assay: inhibitors of anti-DSG3 scFv binding to DSG3, pilot screen, biochemical, validation compound set, bead-based, flow cytometry (AID 588368;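 active = binding below the plate cutoff, the plate median minus 3 SD, with a reading above zero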;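 note: signal is the median channel fluorescence of bead-bound GFP antibody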); conditions: Protein G beads, DSG3-Fc, scFv-GFP binding, at 10 µM, stronger effect = lower value
[13] = inhibitors of fungal efflux pumps CDR1, CDR2, MDR1, pilot screen, validation compound set, multiplex, phenotypic (AID 588506;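 active = efflux inhibition above 0.42, the validation set average plus 4 SD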;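 note: Nile Red retained in cells so higher fluorescence means more efflux inhibition; 0 = negative control wells and 1 = enniatin B 25 µM full block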); conditions: S. cerevisiae pump-expressing triplex, Nile Red efflux flow cytometry; at 10 µM; stronger effect = higher value; the pumps come from Candida albicans
[14] = molecular target: ATP-binding cassette sub-family B member 6 (Homo sapiens) (UniProt Q9NP58); assay: ABCB6 transporter inhibitors, pilot screen, K562-ABCB6 cells, flow cytometry, validation set (AID 588550;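 active = inhibition above the screen-wide mean plus 3 SD, about 51%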;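 note: 0% = DMSO wells and 100% = benzethonium chloride 70 µM positive control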); conditions: K562-ABCB6 porphyrin accumulation, 1 h, at 10 µM, stronger effect = higher value
Chain of ATP-binding cassette sub-family B member 6 (Homo sapiens) (Q9NP58 whole entry, looked up): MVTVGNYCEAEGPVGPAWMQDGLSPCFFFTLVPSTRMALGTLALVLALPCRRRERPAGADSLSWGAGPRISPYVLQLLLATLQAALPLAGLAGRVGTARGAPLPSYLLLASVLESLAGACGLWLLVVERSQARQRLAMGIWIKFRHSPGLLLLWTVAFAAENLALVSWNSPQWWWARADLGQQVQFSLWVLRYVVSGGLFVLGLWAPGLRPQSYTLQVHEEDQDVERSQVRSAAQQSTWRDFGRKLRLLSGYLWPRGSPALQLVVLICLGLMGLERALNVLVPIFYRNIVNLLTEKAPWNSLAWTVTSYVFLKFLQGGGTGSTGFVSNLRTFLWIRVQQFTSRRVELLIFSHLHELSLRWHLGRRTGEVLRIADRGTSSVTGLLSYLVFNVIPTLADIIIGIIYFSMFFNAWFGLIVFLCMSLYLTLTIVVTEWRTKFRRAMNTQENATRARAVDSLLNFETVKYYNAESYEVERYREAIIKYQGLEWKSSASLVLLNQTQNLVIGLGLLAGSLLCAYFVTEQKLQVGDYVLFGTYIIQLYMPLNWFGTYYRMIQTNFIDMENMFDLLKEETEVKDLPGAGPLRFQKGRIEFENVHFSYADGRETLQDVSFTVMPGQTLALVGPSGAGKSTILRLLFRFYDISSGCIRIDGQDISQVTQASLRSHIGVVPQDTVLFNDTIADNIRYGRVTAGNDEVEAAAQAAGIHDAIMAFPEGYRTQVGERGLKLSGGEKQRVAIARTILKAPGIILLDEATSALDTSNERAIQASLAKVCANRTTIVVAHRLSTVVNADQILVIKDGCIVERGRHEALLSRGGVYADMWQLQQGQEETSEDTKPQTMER

[15] = promoters of myeloid differentiation in arrested cells, primary screen, cell-based, GFP/MAC1 double positive, flow cytometry, validation set (AID 588685;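 active = differentiation response of at least 50%, scaled between solvent and reference control, from cells with both markers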;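 note: compound exposure lasts four days before antibody staining and flow analysis; 0% = DMSO wells and 100% = 5 µM fulvestrant positive control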); conditions: ER-HoxA9 marrow cells, stronger effect = higher value, normalized: vehicle 0, fulvestrant 100

SMILES | percent of DMSO control GFP [1] | GFP response vs DMSO [2] | percent response of DMSO control [3] | GFP response vs DMSO [4] | GFP response, % of DMSO [5] | double positive events [6] | vesicle binding response [6] | inhibition [7] | superoxide response (% of plate) [8] | aptamer binding inhibition [9] | inhibition [10] | response [11] | binding (% of control) [12] | efflux inhibition (fraction of control) [13] | inhibition [14] | differentiation response [15]
C[C@@H]1C[C@H]2[C@@H]3CCC4=CC(=O)C=C[C@]4(C)[C@@]3(F)[C@@H](O)C[C@]2(C)[C@H]1C(=O)CO | 102% (inactive) | 97.9% (inactive) | 109% (inactive) | 81.3% (inactive) | 96.6% (inactive) | 54.1% | 226% (inactive) | -12.4% (inactive) | 107% (inactive) | -2% (inactive) | -3.18% (inactive) | -6.95% (inactive) | 97.8% (inactive) | -0.12 (inactive) | 6% (inactive) | -11.5% (inactive)
CCOC(=O)Nc1ccc2c(c1)N(C(=O)CCN1CCOCC1)c1ccccc1S2 | 107% (inactive) | 102% (inactive) | 109% (inactive) | 92.3% (inactive) | 109% (inactive) | 48.8% | 120% (inactive) | -8.64% (inactive) | 106% (inactive) | 0% (inactive) | 9.79% (inactive) | -2.72% (inactive) | 97.3% (inactive) | -0.43 (inactive) | 8% (inactive) | -8.27% (inactive)
CC(C)Cc1ccc(C(C)C(=O)Nc2ccc(O)cc2)cc1 (stereo not given) | 103% (inactive) | 105% (inactive) | 107% (inactive) | 106% (inactive) | 99.7% (inactive) | 58.6% | 178% (inactive) | 13.8% (inactive) | 110% (inactive) | 2% (inactive) | 33.6% (inactive) | -13.1% (inactive) | 105% (inactive) | 0.14 (inactive) | 1% (inactive) | 0% (inactive)
Cc1ccccc1-c1coc2cc(O)ccc2c1=O | 98.5% (inactive) | 96.9% (inactive) | 90% (inactive) | 116% (inactive) | 97.3% (inactive) | 60.2% | 187% (inactive) | -21.7% (inactive) | 89.2% (inactive) | 4% (inactive) | 30.2% (inactive) | 0.4% (inactive) | 99.1% (inactive) | -0.05 (inactive) | 8% (inactive) | -14.7% (inactive)
COc1cc2c(cc1OC)C(c1cc(OC)c(OC)c(OC)c1)NCC2 (stereo not given) | 101% (inactive) | 103% (inactive) | 108% (inactive) | 90.3% (inactive) | 102% (inactive) | 59.3% | 148% (inactive) | -0.24% (inactive) | 102% (inactive) | 2% (inactive) | -5.98% (inactive) | -3.82% (inactive) | 96% (inactive) | -0.01 (inactive) | 7% (inactive) | -14.7% (inactive)
O=S(=O)(NCCCCCNS(=O)(=O)c1ccccc1)c1ccccc1 | 104% (inactive) | 105% (inactive) | 95.9% (inactive) | 92.3% (inactive) | 92.8% (inactive) | 57.2% | 127% (inactive) | -13.3% (inactive) | 104% (inactive) | -3% (inactive) | 3.03% (inactive) | 1.49% (inactive) | 103% (inactive) | 0.56 (active) | 10% (inactive) | -11.5% (inactive)
COc1ccc(CCNC(=S)NC(=O)/C=C/c2ccc(C)cc2)cc1OC | 101% (inactive) | 107% (inactive) | 106% (inactive) | 103% (inactive) | 95.4% (inactive) | 51.6% | 136% (inactive) | 3.49% (inactive) | 98.2% (inactive) | 2% (inactive) | 13.3% (inactive) | -1.1% (inactive) | 106% (inactive) | 0.22 (inactive) | 4% (inactive) | -8.27% (inactive)
COc1ccccc1-c1ccc(/C=C2/C=C(CC(C)C)OC2=O)o1 | 99.5% (inactive) | 101% (inactive) | 93% (inactive) | 105% (inactive) | 90.1% (inactive) | 58.1% | 120% (inactive) | -43.1% (inactive) | 103% (inactive) | 2% (inactive) | 2.34% (inactive) | 1.04% (inactive) | 99.5% (inactive) | 0.75 (active) | 5% (inactive) | -22.8% (inactive)
Nc1cccc2c1nnn2C1OC(CO)C(O)C(O)C1O (stereo not given) | 104% (inactive) | 94.8% (inactive) | 102% (inactive) | 85.3% (inactive) | 102% (inactive) | 58% | 192% (inactive) | -3.97% (inactive) | 82.8% (inactive) | 0% (inactive) | -6.04% (inactive) | 4.02% (inactive) | 105% (inactive) | -0.05 (inactive) | 4% (inactive) | -18% (inactive)
CC1(C)NC(C(=O)O)Cc2c1[nH]c1ccccc21 (stereo not given) | 112% (inactive) | 106% (inactive) | 109% (inactive) | 98.4% (inactive) | 105% (inactive) | 62.5% | 175% (inactive) | 5.36% (inactive) | 97.5% (inactive) | 1% (inactive) | 14.4% (inactive) | -1.17% (inactive) | 112% (inactive) | 0.1 (inactive) | 8% (inactive) | -16.4% (inactive)
